# tim10-1 inh – growth inhibitors of tim10-1 mutant yeast, primary screen, luminescence, uHTS; 330,000 compounds, 2.2% hits; inhibition, % at 20 µM; S. cerevisiae tim10-1 ts strain growth, BacTiter-Glo, 24 h; AID 463190, 2010;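 active means inhibition of at least 40%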;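 further: mutant grown at 25 °C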
# Rce1 inhib – yeast Rce1p protease inhibitors, primary screen, biochemical, fluorescence, cell-free homogeneous | calls only | AID 2563, 2010 | yeast membranes, quenched prenylated peptide cleavage fluorescence | CAAX prenyl protease 2 (Saccharomyces cerevisiae (strain ATCC 204508 / S288c)), Q03530 | 290,000 compounds, 0.27% hits;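 active means fall in fluorescence gain of 50% or more versus controls, with final raw signal at or below 3038400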
# Target sequence (Q03530 whole entry, looked up): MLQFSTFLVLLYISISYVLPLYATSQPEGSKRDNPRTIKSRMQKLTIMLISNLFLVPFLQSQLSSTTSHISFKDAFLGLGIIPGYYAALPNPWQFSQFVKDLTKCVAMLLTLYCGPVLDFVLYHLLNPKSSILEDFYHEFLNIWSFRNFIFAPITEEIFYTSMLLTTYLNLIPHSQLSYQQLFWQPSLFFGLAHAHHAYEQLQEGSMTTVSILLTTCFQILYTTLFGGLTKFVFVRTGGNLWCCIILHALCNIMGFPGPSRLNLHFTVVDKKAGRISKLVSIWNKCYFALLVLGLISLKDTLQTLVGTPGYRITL
# TIM10 inh – growth inhibitors of isogenic TIM10 control yeast, primary screen, counter-screen for tim10-1 yeast inhibitor project, luminescence, uHTS. 330,000 compounds, 1.4% hits. S. cerevisiae TIM10 strain growth, BacTiter-Glo luminescence, 24 h. inhibition, % at 10 µM;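 active means inhibition of 40% or more at the single tested concentration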;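 further: wild-type TIM10 isogenic control strain grown at permissive 25 °C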
# tim23-1 inh – growth inhibitors of tim23-1 mutant yeast, primary screen, luminescence, uHTS; S. cerevisiae tim23-1 growth, BacTiter-Glo luminescence, 24 h; inhibition, % at 20 µM; 330,000 compounds, 1.3% hits;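 active means growth inhibition of the mutant yeast at or above 50%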;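 further: temperature-sensitive mutant grown at 25 °C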
# PfHsp90 set2 – growth inhibition of PfHsp90-expressing yeast, primary screen, antimalarial PfHsp90 inhibitor project, S. cerevisiae, BacTiter-Glo luminescence, single point, set 2; AID 504621, 2011; inhibition, % at 9.4 µM; 310,000 compounds, 0.32% hits; BacTiter-Glo ATP, 48 h; yeast lacking PDR1 and PDR3 efflux regulators;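 active means every replicate shows inhibition above about 80%, whatever the replicate mean, limit read from the data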
# tim10-1 conf – growth inhibitors of tim10-1 mutant yeast, confirmation, single concentration, luminescence, S. cerevisiae | shares compounds with tim10-1 inh | 7,400 compounds, 56% hits | S. cerevisiae tim10-1 ts strain growth, BacTiter-Glo, 24 h | inhibition, % at 20 µM;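 active means inhibition of yeast growth at or above a set limit in either of two repeat tests at 20 µM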;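 further: tim10-1 mutant grown at permissive 25 °C to find synthetic lethal compounds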
# Hits are given with their value; i = inactive; ? = inconclusive; nt = not tested or not shown. Hits are enriched below; roughly 3.7% of the tested compounds scored in any of these assays.
SMILES,tim10-1 inh,Rce1 inhib,TIM10 inh,tim23-1 inh,PfHsp90 set2,tim10-1 conf
COc1ccccc1-c1nc(C#N)c(N2CCc3ccccc3C2)o1,40,i,i,i,i,32
CC(C)n1ncc2c(C(=O)N3CCN(c4ccc(F)cc4)CC3)cc(-c3ccccc3)nc21,i,nt,i,i,i,nt
Cc1cc2c3c(c1)C1(C(=O)N3C(C)(C)CC2C)C(C#N)=C(N)Oc2cc(O)ccc21 (configuration not stated),i,i,i,i,i,nt
CN1CCN(C2=C(Cl)C(=O)c3ccccc3C2=O)CC1,nt,nt,nt,nt,i,nt
N/C(=N\OC(=O)CCC1CCCCC1)c1cccnc1,46,i,i,i,i,38
CCCCCC(=O)Nc1cc(S(=O)(=O)O)cc2cc(S(=O)(=O)O)cc(O)c12,nt,nt,nt,nt,i,nt
O=C(c1ccc(-c2ccccc2Cl)o1)N1CCN(c2ccccc2O)CC1,44,i,i,i,i,i
COc1ccc(C(c2c(C)[nH]n(C(N)=S)c2=O)C(C#N)C#N)cc1 (configuration not stated),44,nt,i,i,i,i
Cc1cc(N2C3CCC2CC(O)(c2ccc(F)cc2)C3)nc(-c2ccccc2)n1 (configuration not stated),47.8,i,i,i,i,36.9
O=C(Nc1nc2cc3c(cc2s1)OCO3)C1CCCCC1,i,i,i,i,i,nt
CCn1c(CC(=O)Nc2ccc(F)cc2)nnc1SCC(=O)Nc1nnc(C)s1,i,i,i,i,i,nt
Cc1ccc(NC(=O)Cn2c(C)cc(C)c(C#N)c2=O)c(Cl)c1,i,i,i,i,i,nt
CC(C)c1ccc(S(=O)(=O)N2CCN(C(=O)Cc3ccsc3)CC2)cc1,43,i,i,i,i,i
Cc1cc(C)c2c(NC(=S)NC(=O)c3ccccc3)nn(C)c2n1,50,i,i,i,i,i
CCOc1cc(S(=O)(=O)Nc2ccc(CC)cc2)ccc1Cl,59,nt,i,i,nt,i
COc1ccc2cc(C)c3nnc(SCc4cccnc4)n3c2c1,41,i,i,i,i,34
Cc1ccc(-n2ncc3c2CC(C)(C)CC3NC(=O)c2ccccn2)cc1 (configuration not stated),53.4,i,i,i,i,i
CC1=C(/C=C/C(C)=N\NC(=O)c2ccncc2)C(C)(C)CCC1,i,i,i,i,i,nt
Cc1cccc(NC(=O)CN2C(=O)NC(Cc3ccccc3)C2=O)c1 (configuration not stated),i,i,i,i,i,nt
Cc1ccc(C)c(C(=O)OCC(=O)N(C)c2ccccc2)c1,55.7,i,i,i,i,43.5
O=C(Oc1ccc(N(C(=O)c2ccncc2)S(=O)(=O)c2ccc(Cl)cc2)cc1)c1ccncc1,i,i,i,i,?,nt
Cn1nc(C(F)(F)F)c(C(=O)Nc2ccc(F)cc2F)c1Sc1cccc(Cl)c1,44.3,i,i,i,i,34.3
CC(C)c1ccc(NC(=O)CCCN2C(=O)NC(C)(C)C2=O)cc1,57,nt,i,i,i,i
Nc1ccccc1Nc1cc(-c2ccccc2)nn1-c1cccc(Cl)c1,44.5,i,i,i,i,i
CCCCCc1n[nH]c2c1CCCC2,i,i,i,i,i,nt
SMILES,tim10-1 inh,Rce1 inhib,TIM10 inh,tim23-1 inh,PfHsp90 set2,tim10-1 conf
Cc1c(C(=O)Nc2ccc(S(=O)(=O)N3CCOCC3)cc2)cccc1[N+](=O)[O-],i,i,i,i,i,nt
CC(C(=O)NCC1CCCCC1)N1CCN(S(=O)(=O)/C=C/c2ccccc2)CC1 (configuration not stated),41,i,i,i,i,i
O=S(=O)(c1cccc(NC(=S)N2CCN(c3ccccc3)CC2)c1)C(F)F,i,nt,i,i,i,nt
Cc1cc2c(cc1C)CSC(c1ccccc1O)SC2,62,i,i,i,i,35
COc1ccccc1NC(=O)CSc1ccc(-c2cccs2)nn1,i,i,i,i,i,nt
CC(=O)Nc1ccc(S(=O)(=O)N[C@@H](C)C(=O)OCC(=O)c2ccc[nH]2)cc1,i,nt,i,i,i,nt
